Results as given in PubChem BioAssay AID1851 (National Center for Advancing Translational Sciences (NCATS), 2009).
Several values for one entry are separate records, joined by “and”; a condition that tells them apart may be missing. Equal entries are not always repeated. Among all 16,000 compounds or so, about 2,600 (16%) were called active. Another 20% or so got no clear call; they are omitted. Calls come from the whole dose curve; as a rule, active = well fitted curve in the direction sought with a large enough effect; inconclusive = small, poorly fitted or top-dose-only effect, or effect the other way; inactive = no such curve, though single readings can be large or run the other way. The list is a sample of the results.

target: Cytochrome P450 2D6 (Homo sapiens) (UniProt P10635); assay: Cytochrome panel assay with activity outcomes; conditions: recombinant CYP, pro-luciferin dealkylation, luminescence, p450-cyp2d6; series mostly up to 57.1 µM; activity, negative = inhibition: at the top concentration
% is set by controls: 0 for no effect and ±100 for the full control effect.

Cytochrome P450 2D6 (Homo sapiens), sequence (P10635 whole entry, looked up): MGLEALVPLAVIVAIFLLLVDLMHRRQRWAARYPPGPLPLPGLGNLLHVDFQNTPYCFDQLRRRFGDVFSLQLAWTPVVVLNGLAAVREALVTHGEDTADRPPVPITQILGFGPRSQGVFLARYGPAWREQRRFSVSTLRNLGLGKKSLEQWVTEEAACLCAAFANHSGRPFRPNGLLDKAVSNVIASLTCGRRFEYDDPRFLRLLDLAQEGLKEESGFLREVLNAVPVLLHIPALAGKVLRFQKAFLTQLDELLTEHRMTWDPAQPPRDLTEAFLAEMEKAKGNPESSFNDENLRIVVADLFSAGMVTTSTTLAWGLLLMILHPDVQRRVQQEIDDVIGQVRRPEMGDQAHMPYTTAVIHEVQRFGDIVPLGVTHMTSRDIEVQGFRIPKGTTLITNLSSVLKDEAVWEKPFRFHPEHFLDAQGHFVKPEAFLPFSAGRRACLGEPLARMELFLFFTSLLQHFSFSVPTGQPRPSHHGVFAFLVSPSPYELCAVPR

| Compound | activity, negative = inhibition | AC50 |
| --- | --- | --- |
| CCOc1ccc(NC(=O)c2oc3ccccc3c2NC(=O)CC)cc1 | -24.9% (inactive) |  |
| O=c1ccnc(SCc2ccc(Cl)cc2)[nH]1 | 6.62% [at 11.4 µM] (inactive) |  |
| Cc1ccc(C(=O)N/N=C\c2ccc[nH]2)cc1[N+](=O)[O-] | -6.03% (inactive) |  |
| CCCCNC(=O)NS(=O)(=O)c1ccc(C(=O)OC(C)C)o1 | 8.69% (inactive) |  |
| CCCCCCCCCCCCCCCCCCc1ccc(C(=O)/C=C\C(=O)O)cc1 | 2.49% (inactive) |  |
| Oc1cccc2ccc(SSc3ccc4cccc(O)c4n3)nc12 | -0.179% [at 11.4 µM] (inactive) |  |
| COc1ncc2nc(-c3cccs3)c(=O)n(C)c2n1 | -1.28% (inactive) |  |
| CO/N=C\[C@@H](NS(=O)(=O)c1ccc(C)cc1)[C@H](C)/C=C\CC(=O)OC | -13.5% [at 11.4 µM] (inactive) |  |
| CCn1cc(C(=O)O)c(=O)c2cc(F)c(N3CCNCC3)nc21 | 6.39% [at 25.6 µM] (inactive) |  |
| CN(C)Cc1ccc(C(C)(C)C)cc1-c1cc(C(C)(C)C)ccc1CN(C)C | -2% [at 11.4 µM] (inactive) |  |
| O=C1c2ccccc2-c2ccc(N(Cc3ccc(Br)cc3)Cc3ccc(Br)cc3)cc21 | -1.8% [at 11.4 µM] (inactive) |  |
| Cc1cc(C)n2c(SCC(=O)N(C)C3CCS(=O)(=O)C3)nnc2n1 (stereo not drawn) | -4.18% (inactive) |  |
| NNCCc1ccccc1 |  | 6.31 µM (active) and 2.51 µM (active) |
| O=C(Nc1c(C(=O)N2CCOCC2)cnn1-c1ccccc1)c1ccco1 | 10.7% (inactive) |  |
| COC(=O)c1c(-c2cc(OC)c(OC)c(OC)c2)c2ccnc(OCc3ncccn3)c2c(=O)n1Cc1ccnc(C)c1 | -3.6% (inactive) |  |
| COCCn1c(=O)c(C)nc2cncnc21 | -17.4% (inactive) |  |
| CN(Cc1ccco1)c1nc(-c2ccoc2)nc2ccccc12 |  | 15.8 µM (active) |
| O=C1[C@@H]2[C@H]3[C@H](O)[C@H](O)C/C(=N/OCc4ccccc4)[C@H]3CC[C@H]2C(=O)N1c1ccc(F)cc1F | -7.87% [at 11.4 µM] (inactive) |  |
| CC[C@H](C)N(C)C(=O)c1cc2ccccc2c(-c2ccccc2Cl)n1 | 8.23% (inactive) |  |
| C[C@H](CN(C)C)C(=O)c1ccccc1C(=O)O | 9.39% [at 11.4 µM] (inactive) |  |
| COCCNC(=O)C1CCN(S(=O)(=O)N2CCC3(CC2)OCCO3)CC1 | 24.2% (inactive) |  |

| Compound | activity, negative = inhibition | AC50 |
| --- | --- | --- |
| COc1cccc(/C=c2/s/c(=C(\C#N)C(=O)N3CCOCC3)n(-c3ccccc3)c2=O)c1 | 21.4% (inactive) |  |
| Nc1ncnc2c1ncn2[C@@H]1O[C@@H](C(=O)NC2CC2)[C@H](O)[C@@H]1O |  | inactive |
| CC(C)c1nc2ccccn2c1NC1CCCCC1 |  | 3.16 µM (active) |
| CCCCOC(=O)c1cc2c(cn1)[nH]c1ccccc12 |  | inactive |
| CSc1nc(C)cc(Nc2ccc(O)c(CN3CCOCC3)c2)n1 | -3.84% [at 11.4 µM] (inactive) |  |
| OC[C@@H]1NC[C@@H](O)[C@@H](O)[C@H]1O | 4.42% (inactive) |  |
| COc1ccccc1CN1CCC2(CCNCC2)CC1 |  | 0.0316 µM (active) |
| O=c1c(-c2ccc(F)cc2)nc2cnc(N3CCOCC3)nc2n1Cc1cccs1 | -3.77% (inactive) |  |
| O=C(O)c1cccc(CN2CCCCC2)c1 |  | 1 µM (active) |
| O=C(c1ccco1)N1CCC[C@@]2(CCN(C(c3ccccc3)c3ccccc3)C2)C1 |  | 3.16 µM (active) |
| CCn1c(COc2ccccc2)nnc1SCC(=O)Nc1cc(OC)ccc1OC | -25.2% (inactive) |  |
| Nc1ncnc2nc(N3CCN(CCO)CC3)[nH]c12 | 6.88% [at 11.4 µM] (inactive) |  |
| COc1cccc(-c2cc(C(F)(F)F)nc(N3CCOCC3)n2)c1 | -15% (inactive) |  |
| CCN1CCCC1CNC(=O)C(=O)Nc1ccc(OC)cc1 (stereo not drawn) | -29.4% (inactive) |  |
| S=C(Nc1ccc2cn[nH]c2c1)Nc1ccc2cn[nH]c2c1 |  | 2 µM (active) |
| C[C@@H](C(=O)NCc1ccccn1)[C@@H]1C[C@@]1(C)[C@@H](NC(=O)OCc1ccccc1)c1ccccc1 |  | 12.6 µM (active) |
| CCC(C)NC(=O)c1ccccc1NC(=O)Nc1ccccc1 (stereo not drawn) | 3.52% (inactive) |  |
| Cc1c(C(=O)O)nc(/C=C\C(=O)O)[nH]c1=O | 6.81% [at 11.4 µM] (inactive) |  |
| CCOc1ccc(/C=N/Nc2nc(N3CCCC3)nc(N3CCCC3)n2)cc1OC | -3.09% (inactive) |  |
| CCNC(=S)NNC(=O)c1cc(CC(C)C)nc2ccccc12 | -11.7% (inactive) |  |
| CCOc1cc2[nH]c(=S)n(CCCC(=O)NCc3ccco3)c(=O)c2cc1OCC | 18.8% (inactive) |  |

| Compound | activity, negative = inhibition | AC50 |
| --- | --- | --- |
| CN(C)CCOC(=O)COc1ccc(Cl)cc1 |  | inactive |
| CN1CCC2(CC1)CCN(C(=O)c1cc(C(F)(F)F)cc(C(F)(F)F)c1)CC2 |  | inactive |
| O=c1cc(O)cc(/C=C\c2ccc(O)c(O)c2)o1 | -4.59% (inactive) |  |
| C=CCNc1nc(Cl)nc(Nc2ccc(OC)cc2)n1 | -1.99% (inactive) |  |
| Cc1ccc(S(=O)(=O)/C(C#N)=C/c2c(N3CC(C)OC(C)C3)nc3ccccn3c2=O)cc1 (stereo not drawn) | -20% (inactive) |  |
| Cc1ccccc1-c1nc(-c2ccc(NC(=O)c3cccs3)cc2)no1 | -16.1% (inactive) |  |
| CC(C)=CCC/C(C)=C/CO/N=C1/[C@H]2O[C@@H]2[C@@H](O)[C@H]2[C@H]1CCn1c(=O)n(-c3ccccc3)c(=O)n12 | -3.53% [at 11.4 µM] (inactive) |  |
| CC1=C(C#N)C(Nc2ccc(Cl)cn2)(C(F)(F)F)C(=O)N1 (stereo not drawn) | -11.3% (inactive) |  |
| CCN(CC)[C@@H](C)CN1c2ccccc2Sc2ccccc21 |  | 0.158 µM (active) |
| COc1ccc(O[C@H]2C=C[C@@H](c3ccccc3)O[C@H]2COC(=O)CC/C(C)=N\O[C@@H](C)CN2CCCc3nc(C)c(C)cc32)cc1 |  | 3.16 µM (active) |
| CCN1C(=O)/C(=C2\SC(=S)N(CCCOC)C2=O)c2ccccc21 | -10.4% (inactive) |  |
| O=c1[nH][nH]c(C(F)(F)F)c1C=Nc1cccc(Cl)c1 | -0.732% (inactive) |  |
| CN1CCc2nc(N)nc(-c3nc(N)nc4c3CN(C)CC4)c2C1 | 8.94% [at 11.4 µM] (inactive) |  |
| CC1=CC2=NC(=O)CC(C)(C(=O)N(CC(=O)NC(C)(C)C)Cc3cccs3)N2C=C1 (stereo not drawn) | -6.53% (inactive) |  |
| COn1c(SCc2cccc(Cl)c2)nc2ccccc2c1=O |  | 0.891 µM (active) |
| CN(C)Cc1ccccc1-c1nccc(N(C)Cc2ccco2)n1 |  | 0.794 µM (active) |
| O=c1cnc2cnc(Nc3ccccc3)nc2n1CCc1ccccc1 | -1.38% (inactive) |  |
| COc1ccc(-c2nc3cnc(Nc4ccccc4)nc3n(Cc3cccs3)c2=O)cc1 | 0.596% (inactive) |  |
| CSc1nnc(-c2ccc(Cl)cc2Cl)o1 | -5.62% (inactive) |  |
| COCCCNC(=O)Cn1nc(-c2ccccc2OC)ccc1=O | 8.82% (inactive) |  |
| Cc1cc(C)n(C(=O)c2cc3c(s2)CCCC3)n1 | -10.8% (inactive) |  |
